POLI inh: qHTS for Inhibitors of Polymerase Iota; DNA polymerase iota (Homo sapiens), Q9UNA4; Potency, µM (highest dose often 115 µM), for inactives: top-dose activity, negative = inhibition, hits mostly inhibitors; Pol iota fluorescent replication assay, 10 min; hit rate 1% among 390,000; AID 588590, 2011; note: potency is the fitted concentration of half-maximal effect
Target sequence (Q9UNA4 whole entry, looked up): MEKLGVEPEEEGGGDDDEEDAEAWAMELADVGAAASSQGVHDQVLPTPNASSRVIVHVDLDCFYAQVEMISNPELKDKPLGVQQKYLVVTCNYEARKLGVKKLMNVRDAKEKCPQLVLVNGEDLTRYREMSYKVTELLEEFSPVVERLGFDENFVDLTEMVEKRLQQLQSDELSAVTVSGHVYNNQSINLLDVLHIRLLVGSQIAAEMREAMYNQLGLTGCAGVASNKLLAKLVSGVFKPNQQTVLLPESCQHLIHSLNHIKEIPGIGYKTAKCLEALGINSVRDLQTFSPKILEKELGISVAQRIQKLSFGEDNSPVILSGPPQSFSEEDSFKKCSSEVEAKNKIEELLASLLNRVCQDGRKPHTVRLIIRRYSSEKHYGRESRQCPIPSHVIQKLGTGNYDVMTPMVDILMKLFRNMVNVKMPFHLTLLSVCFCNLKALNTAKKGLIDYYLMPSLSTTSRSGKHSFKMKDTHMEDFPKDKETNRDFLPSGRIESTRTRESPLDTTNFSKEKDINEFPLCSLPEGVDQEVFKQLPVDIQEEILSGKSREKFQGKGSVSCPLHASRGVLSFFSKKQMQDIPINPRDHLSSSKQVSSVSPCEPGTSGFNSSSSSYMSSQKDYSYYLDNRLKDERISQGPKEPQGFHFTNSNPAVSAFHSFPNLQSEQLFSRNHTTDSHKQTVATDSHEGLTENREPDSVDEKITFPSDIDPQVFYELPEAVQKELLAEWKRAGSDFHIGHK
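Pol iota at 10 nM preincubated 15 min with compounds at room temperature; reaction started with fluorescent substrate, 50 nM final. Fluorescence read kinetically at 0 and 10 min; buffer-only wells as negative control.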
Pol kappa inh-1: qHTS for Inhibitors of Polymerase Kappa; Potency, µM (highest dose often 107 µM), inactives show at the highest dose activity, negative = inhibition, actives largely listed as inhibitors; DNA polymerase kappa (Homo sapiens), Q9UBT6; hit rate 0.53% among 400,000; AID 588579, 2011; purified Pol kappa, fluorescent DNA synthesis assay, 10 min; note: potency is the fitted concentration of half-maximal effect; % is set by controls: 0 for no effect and ±100 for the full control effect
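50 nM final substrate added after 15 min RT preincubation of 10 nM Pol kappa with compound; fluorescence read at 0 and 10 min.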
POLB inh: qHTS Assay for Inhibitors of DNA Polymerase Beta; P06746; Pol beta primer extension/strand displacement, fluorescence kinetic; Potency, µM (highest dose often 114 µM), for inactives: at the highest dose activity change, negative = inhibition, most hits filed as inhibitors; hit rate 1.3% among 340,000; note: potency is the fitted concentration of half-maximal effect; % is set by controls: 0 for no effect and ±100 for the full control effect
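10 nM enzyme + cpd, 15 min RT; start with substrate 50 nM final; read 0 min and after 10 min RT. Corrected, normalized data; 4-parameter Hill curve fit.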
FEN1 inh-1: qHTS Assay for the Inhibitors of Human Flap endonuclease 1 (FEN1) | Recombinant FEN1 flap cleavage, fluorescence, 15 min | Potency, µM (top dose mostly 114 µM), inactives show top-dose activity change, negative = inhibition, usual class: inhibitors | hit rate 0.35% among 390,000; note: potency is the fitted concentration of half-maximal effect; % is set by controls: 0 for no effect and ±100 for the full control effect; nearly all actives have a fitted effect of over 65% in size
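With each library titrated from low to high concentration, compounds met 10 nM FEN1 for 15 min at room temperature before 50 nM substrate was added; readings at 0 and 15 min fed four-parameter Hill curve fits.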
WRN helicase inh-1: qHTS for Inhibitors of WRN Helicase; Bifunctional 3'-5' exonuclease/ATP-dependent helicase WRN (Homo sapiens), Q14191; WRN helicase unwinding, fluorescent forked duplex, kinetic; Potency, µM (doses to about 114 µM), without a hit: at the highest dose activity change, negative = inhibition, most hits filed as inhibitors; hit rate 0.46% among 360,000; note: potency is the fitted concentration of half-maximal effect; % is set by controls: 0 for no effect and ±100 for the full control effect; nearly all actives have a fitted effect of over 55% in size
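Fluorescence dequenching readout, ex 525 nm/em 598 nm, kinetic mode: forked duplex DNA (100 nM final) with adjacent fluorophore and quencher unwound by WRN (20 nM final) with 2 mM ATP. Compound preincubation 15 min, room temperature.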
Pol eta inh-1: qHTS for Inhibitors of Polymerase Eta; recombinant Pol eta, fluorescent DNA replication assay; DNA polymerase eta (Homo sapiens), Q9Y253; Potency, µM (doses to about 114 µM), inactives show top-dose activity change, negative = inhibition, actives largely listed as inhibitors; hit rate 1.2% among 390,000; AID 588591, 2011; note: potency is the fitted concentration of half-maximal effect; % is set by controls: 0 for no effect and ±100 for the full control effect
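Pol eta at 10 nM preincubated with compounds 15 min at room temperature; reaction started with fluorescent substrate (50 nM final) and read kinetically at 0 and 10 min.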
PGK validate: qHTS for inhibitors of Phosphogylcerate Kinase: Hit Validation Screen; shares compounds with Pol kappa inh-1; TbPGK coupled GAPDH assay, Kinase-Glo luminescence; hit rate 79% among 500; Potency, µM (doses to about 57.5 µM), inactives show at the top dose activity change, negative = inhibition, usual class: inhibitors; note: potency is the fitted concentration of half-maximal effect; % is set by controls: 0 for no effect and ±100 for the full control effect; nearly all actives have a fitted effect of over 65% in size
Pol iota confirm: qHTS for Inhibitors of Polymerase Iota: Confirmatory Assay for Cherry-picked Compounds. shares compounds with Pol kappa inh-1. Pol iota primer extension, TAMRA/BHQ fluorescence. Potency, µM, usual class: inhibitors. hit rate 77% among 1,500; note: potency is the fitted concentration of half-maximal effect
GALK confirm: Confirmation Assay for Inhibitors of Human Galactokinase (GALK) | shares compounds with Pol eta inh-1 | purified GALK, Kinase-Glo ATP depletion luminescence | Potency, µM (titrated, usually from 115 µM), without a hit: at the top dose activity, negative = inhibition, hits mostly inhibitors | hit rate 70% among 150 | AID 2015, 2009
GALK redox cs: Confirmatory Assay for Inhibitors of Human Galactokinase (GALK): Phenol-HRP redox assay counterscreen. shares compounds with Pol eta inh-1. hit rate 40% among 150. AID 2035, 2009. Potency, µM (titrated, usually from 115 µM), for the others: top-dose activity change, negative = H2O2 signal, most hits filed as inhibitors. Phenol red-HRP H2O2 redox cycling, absorbance 600 nm
HEK293 tox: Secondary Assay for Inhibitors of Human Galactokinase (GALK): HEK-293 Cell Viability Assay; Potency, µM (series often up to 46.1 µM), for inactives: at the highest dose activity change, negative = cytotoxicity, most hits filed as inhibitors; HEK-293 viability, ATP luminescence (CellTiter-Glo), 24/48 h; shares compounds with Pol eta inh-1; hit rate 10% among 170; note: potency is the fitted concentration of half-maximal effect; % is set by controls: 0 for no effect and ±100 for the full control effect
Pol kappa inh-2: qHTS for Inhibitors of Polymerase Kappa: Confirmatory Assay for Cherry-picked Compounds | shares compounds with Pol eta inh-1 | AID 720501, 2013 | hit rate 76% among 920 | Potency, µM, actives largely listed as inhibitors | purified Pol-kappa, fluorescent strand-displacement substrate; note: potency is the fitted concentration of half-maximal effect
Pol eta inh-2: qHTS for Inhibitors of Polymerase Eta: Confirmatory Assay for Cherry-picked Compounds; shares compounds with Pol eta inh-1; Pol eta primer extension, TAMRA/BHQ fluorescence, 10 min; Potency, µM, hits mostly inhibitors; hit rate 64% among 2,600; note: potency is the fitted concentration of half-maximal effect
FEN1 inh-2: qHTS Assay for the Inhibitors of FEN1: Confirmatory Assay for Cherry-picked Compounds; AID 720498, 2013; hit rate 79% among 880; shares compounds with FEN1 inh-1; FEN1 flap cleavage, TAMRA/BHQ2 fluorogenic DNA substrate; Potency, µM, usual class: inhibitors; note: potency is the fitted concentration of half-maximal effect; nearly all actives have a fitted effect of over 60% in size
WRN helicase inh-2: qHTS for Inhibitors of WRN Helicase: Confirmatory Assay for Cherry-picked Compounds | hit rate 63% among 610 | AID 720497, 2013 | WRN helicase DNA unwinding, fluorescence kinetic | shares compounds with WRN helicase inh-1 | Potency, µM (titrated, usually from 57.1 µM), inactives show at the highest dose activity, negative = inhibition, hits mostly inhibitors; note: potency is the fitted concentration of half-maximal effect; nearly all actives have a fitted effect of over 65% in size
TO DNA binding: qHTS for Inhibitors of WRN Helicase: Thiazole Orange DNA Binding Counterscreen; shares compounds with WRN helicase inh-1; thiazole orange DNA binding displacement, fluorescence; Potency, µM (titrated, usually from 57.1 µM), for inactives: at the highest dose activity change, negative = inhibition, most hits filed as inhibitors; hit rate 10% among 610;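 note: drop in dye fluorescence marks compound binding to DNA; potency is the fitted concentration of half-maximal effect; % is set by controls: 0 for no effect and ±100 for the full control effect; nearly all actives have a fitted effect of over 60% in size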
BLM counter: qHTS for Inhibitors of WRN Helicase: BLM Helicase Counterscreen for WRN Inhibitors | hit rate 60% among 610 | shares compounds with WRN helicase inh-1 | Potency, µM (highest dose often 57.1 µM), without a hit: at the top dose activity change, negative = inhibition, most hits filed as inhibitors | Recombinant BLM helicase DNA unwinding, red fluorescence | AID 720503, 2013; note: potency is the fitted concentration of half-maximal effect; nearly all actives have a fitted effect of over 60% in size
An asterisk follows results filed as active; ? = inconclusive; . = not tested or not shown; [ ] = dose if it differs, or a comment. A selection: hits, their analogues and other compounds. The true share with any hit is near 2.4%. Calls come from the whole dose curve; as a rule, active = well fitted curve in the direction sought with a large enough effect; inconclusive = small, poorly fitted or top-dose-only effect, or another doubt; inactive = no such curve, though single readings can be large; an effect the other way counts as inactive or inconclusive.

SMILES	POLI inh	Pol kappa inh-1	POLB inh	FEN1 inh-1	WRN helicase inh-1	Pol eta inh-1	Pol iota confirm	Pol eta inh-2	WRN helicase inh-2	TO DNA binding	BLM counter	others
Nc1ccc2c(c1)C(=O)C(=O)c1ccccc1-2	1µM*	-8%	5µM*	?	35µM*	0.79µM*	6.7*	4.8*	19µM*	?	3.4µM*	PGK validate=1.6µM*;GALK confirm=2.4µM*;GALK redox cs=1.3µM*;HEK293 tox=7.9µM*
CN1/C(=C/C=C/c2n(C)c3cc([N+](=O)[O-])c([N+](=O)[O-])cc3[n+]2C)C(C)(C)c2ccccc21	.	.	.	.	?	?	.	.	.	.	.	PGK validate=?
COC(=O)c1ccccc1NC(=O)CCS(=O)(=O)c1ccc(Br)cc1	-99%	20µM*	2.5µM*	?	25µM*	3.5µM*	21*	27*	9.6µM*	-8%	2.4µM*	PGK validate=?;Pol kappa inh-2=15*
Cc1ccc(NC(=O)C(C)OC(=O)c2ccc(NS(=O)(=O)c3ccc(F)c(F)c3)cc2)cc1 (centres undefined)	4%	-22%	14%	-7%	-5%	-9%	.	.	.	.	.
Oc1ccc(N=Nc2ccc(Br)cc2)c(O)c1	9%	-2%	13%	3%	1%	-9%	.	.	.	.	.
O=C(CN1C(=O)/C(=C2\SC(=S)N(CCS(=O)(=O)O)C2=O)c2ccccc21)Nc1cccc(Br)c1	?	?	?	?	89µM*	?	.	.	.	.	.	PGK validate=15µM*
Cc1cc(=O)c2c(o1)C(=O)c1occc1C2=O	6.3µM*	32µM*	.	50µM*	25µM*	10µM*	47*	30*	24µM*	-24%	?	Pol kappa inh-2=42*;FEN1 inh-2=?
COc1ccc(NC(=O)Cn2nnc(C(N)=O)c2N)c(OC)c1	13%	-3%	5%	-5%	10%	-1%	.	.	.	.	.
CC1=Nc2ccccc2/C1=C\c1nc(-c2ccc(F)cc2)oc1O	?	?	35µM*	71µM*	?	?	?	34*	19µM*	106%	19µM*	FEN1 inh-2=24*
COc1ccc(NC(=O)COC(=O)c2cccc(S(=O)(=O)N(C)C)c2)cc1	35%	-5%	-4%	-7%	-5%	-7%	.	.	.	.	.
CCOc1ccc(/C=N/N2C(C)CCCC2C)cc1 (centres undefined)	-8%	-1%	4%	4%	3%	-6%	.	.	.	.	.
O=S(=O)(O)c1ccc(O)c2cc(Nc3ccccc3)ccc12	?	2.8µM*	.	7.9µM*	0.95µM*	0.79µM*	0.67*	0.76*	0.43µM*	9.6µM*	0.061µM*	PGK validate=0.65µM*;Pol kappa inh-2=0.53*;FEN1 inh-2=8.5*
O=c1c(O)c(-c2ccc(O)c(O)c2)oc2cc(O)ccc12	2.5µM*	2.8µM*	.	?	2.4µM*	1.6µM*	6.7*	7.6*	1.5µM*	-11%	0.86µM*	Pol kappa inh-2=8.4*
O=C(O)c1cccc(-c2ccc(/C=c3/sc4nc5ccccc5n4c3=O)o2)c1	?	22µM*	4µM*	13µM*	40µM*	3.2µM*	3.8*	5.4*	4.8µM*	?	1.9µM*	FEN1 inh-2=76*
COc1ccc(CNc2ccc3cn[nH]c3c2)c(OC)c1OC	54%	1%	0%	5%	-5%	-8%	.	.	.	.	.
Cc1ccc(C)n1/N=C1/NC(=O)CS1	2.5µM*	10µM*	18µM*	32µM*	16µM*	2.2µM*	42*	30*	24µM*	-9%	5.4µM*	PGK validate=?
